# Bioassay records as filed in PubChem.
# Hits are enriched below; roughly 4.6% of the tested compounds scored in any of these assays.
# SKKanGAS inh – S. pyogenes SKKanGAS growth inhibitors in kanamycin, primary screen, streptokinase expression inhibitor project, SKKanGAS strain, BacTiter-Glo luminescence. actives 1.3% (n = 300,000). 6 h. inhibition, % at 7.5 µM;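 active = mean replicate score, as percent of positive control median, at least 50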;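 also: strain carries kanamycin resistance gene driven by streptokinase promoter and grows in 40 µg/ml kanamycin; loss of luminescence reflects streptokinase promoter inhibition or plain growth inhibition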
# TIM10 inh – growth inhibitors of isogenic TIM10 control yeast, primary screen, counter-screen for tim10-1 yeast inhibitor project, luminescence, uHTS; S. cerevisiae TIM10 strain growth, BacTiter-Glo luminescence, 24 h; inhibition, % at 10 µM; actives 1.4% (n = 330,000);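 active = inhibition of 40% or more at the single tested concentration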;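 also: wild-type TIM10 isogenic control strain grown at permissive 25 °C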
# tim10-1 inh – growth inhibitors of tim10-1 mutant yeast, primary screen, luminescence, uHTS. AID 463190, 2010. actives 2.2% (n = 330,000). inhibition, % at 20 µM. S. cerevisiae tim10-1 ts strain growth, BacTiter-Glo, 24 h;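 active = inhibition of at least 40%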;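 also: mutant grown at 25 °C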
# PfHsp90 set2 – growth inhibition of PfHsp90-expressing yeast, primary screen, antimalarial PfHsp90 inhibitor project, S. cerevisiae, BacTiter-Glo luminescence, single point, set 2 | BacTiter-Glo ATP, 48 h; yeast lacking PDR1 and PDR3 efflux regulators | inhibition, % at 9.4 µM | actives 0.32% (n = 310,000);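 active = every replicate shows inhibition above about 80%, whatever the replicate mean, limit read from the data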
# NLRP3 yeast inh – NALP3 inflammasome inhibitors in reconstituted yeast, primary screen, luminescence, uHTS. actives 0.39% (n = 330,000). Yeast reconstituted NLRP3/ASC/caspase-1, beta-gal luminescence, 24 h. inhibition, % at 10 µM;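 active = inhibition of 50% or more; inactive = inhibition below 50%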
# tim23-1 inh – growth inhibitors of tim23-1 mutant yeast, primary screen, luminescence, uHTS | S. cerevisiae tim23-1 growth, BacTiter-Glo luminescence, 24 h | inhibition, % at 20 µM | actives 1.3% (n = 330,000) | AID 463212, 2010;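 active = growth inhibition of the mutant yeast at or above 50%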;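 also: temperature-sensitive mutant grown at 25 °C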
# NALP3 confirm – NALP3 inhibitors retested in yeast, confirmation, luminescence, single concentration; shares compounds with NLRP3 yeast inh; yeast expressing human NALP3; inhibition, % at 10 µM; actives 81% (n = 1,300); AID 435006, 2010; in the data active = inhibition above about 48%
# Casp1-ASC yeast – CASP1-PYCARD signaling inhibition in yeast, confirmatory test, counterassay for NLRP3 inhibitor program, one-dose. yeast expressing Caspase-1-ASC, luminescence counter screen. shares compounds with NLRP3 yeast inh. inhibition, % at 10 µM. actives 66% (n = 1,000)
# NALP3 yeast rt – NALP3 inhibitors in yeast, repeat test, confirmation, luminescence, single concentration, retest. shares compounds with NLRP3 yeast inh. yeast expressing human NALP3, luminescence read-out. inhibition, % at 10 µM. actives 53% (n = 1,000). AID 488794, 2010
# Hits are given with their value; 0 = inactive; - = no result given. Rule as the data show it, unless noted: active = inhibition above about 50%; inactive = the rest.
SMILES,SKKanGAS inh,TIM10 inh,tim10-1 inh,PfHsp90 set2,NLRP3 yeast inh,tim23-1 inh,NALP3 confirm,Casp1-ASC yeast,NALP3 yeast rt
Cc1ccc(-c2cc(NC(=O)CCl)n(-c3ccccc3)n2)cc1,0,0,0,0,54,0,0,-,-
CCOc1ccc2oc(C(=O)Nc3cc(C)ccn3)c(C)c2c1,0,0,0,-,0,0,-,-,-
CC(Oc1ccc(F)cc1)C(=O)Nc1cc(C(F)(F)F)ccc1-n1cncn1 (configuration not stated),0,0,0,-,0,0,64.2,0,0
Cc1nn(-c2ccccc2)c(Cl)c1/C=N/O,0,0,0,0,0,0,-,-,-
Cc1ccc(OCc2n[nH]c(=S)n2-c2ccc(Cl)cc2)cc1,0,0,0,0,0,0,-,-,-
O=C(Nc1nc2cc3c(cc2s1)OCO3)C1CCCCC1,0,0,0,0,56,0,64,56,53
O=C1/C(=C/c2cccnc2)SC(=S)N1c1ccc(F)cc1,0,0,0,0,0,0,-,-,-
O=C1/C(=C/c2ccccn2)SC(=S)N1c1cccc(O)c1,0,0,0,0,81.3,0,73.6,79.5,51.4
COc1ccc(/C=C2\Sc3ccc(C(=O)N4CCOCC4)cc3N(C)C2=O)cc1,60,0,0,0,0,0,-,-,-
O=C(NN1C(=O)NC2(CCCCC2)C1=O)c1ccc(-c2ccc([N+](=O)[O-])cc2)o1,0,0,0,0,0,0,-,-,-
CCOC(=O)COc1coc(CN2CCN(c3ccc(F)cc3)CC2)cc1=O,0,0,0,0,0,0,-,-,-
CCc1nnc(NC(=O)c2ccc(C)o2)s1,0,0,0,0,0,0,-,-,-
O=C(c1ccccc1)n1ccc(-c2cnc(-c3ccccc3)s2)n1,0,0,0,0,62,0,60,0,0
O=C(O)c1cn(C2CC2)c2cc(N3CCN(S(=O)(=O)c4ccc5c(c4)OCCO5)CC3)c(F)cc2c1=O,121,0,0,0,0,0,-,-,-
CCOc1cc(C)c(S(=O)(=O)N2CCCC2)cc1C,0,0,0,-,82.9,0,79.6,90.4,81.0
CCCCCc1nnc(NC(=O)OCCC)s1,0,0,0,0,53.9,0,72.8,56.6,0
Cc1cc(S(=O)(=O)N2CCCCCC2)c(Cl)cc1Cl,0,0,0,-,61.4,0,64.3,70.5,0
O=C1CC(SCc2nc3ccccc3[nH]2)C(=O)N1c1ccc(F)cc1 (configuration not stated),0,0,0,0,0,0,-,-,-
COC(=O)COc1ccc(-c2nccc(-c3ccc(Br)cc3)n2)cc1,0,0,0,0,0,0,-,-,-
Cc1ccc(CNc2cnn(C34CC5CC(CC(C5)C3)C4)c(=O)c2Cl)cc1,0,0,0,0,52.8,0,48.9,0,0
O=S(=O)(Oc1ccc(Cl)cc1)c1cccc2cccnc12,0,0,0,-,58,0,54,72,61
COc1cccc(Nc2nc(-c3sc(N)nc3C)cs2)c1,0,0,0,0,0,0,-,-,-
Cc1ccc2c(c1)N(CC(=O)NCC1CCCO1)C(=O)C(C(C)C)O2 (configuration not stated),0,0,0,0,0,0,-,-,-
Cc1ccc(S(=O)(=O)N2CCC(NC(=O)c3cccc(C)c3)CC2)cc1,0,0,0,0,0,0,-,-,-
CCSc1nnc(NC(=O)c2cccs2)s1,0,0,0,0,52.5,0,63.7,0,0
SMILES,SKKanGAS inh,TIM10 inh,tim10-1 inh,PfHsp90 set2,NLRP3 yeast inh,tim23-1 inh,NALP3 confirm,Casp1-ASC yeast,NALP3 yeast rt
O=C(Cc1cccs1)N/N=C\c1ccc([N+](=O)[O-])s1,0,0,0,0,0,0,-,-,-
CC(=O)Nc1ccc(-c2cc(NC(C)=O)n(-c3ccccc3)n2)cc1,0,0,0,0,0,0,-,-,-
COc1cc(C)ccc1OCCOc1ccccc1Cl,0,0,0,0,51,0,49,0,0
CC1CCc2c(C(=O)Nc3ccc(N4CCOCC4)cc3)csc2C1 (configuration not stated),0,0,0,0,68.6,0,53.2,63.6,52.5
Cc1ccc(Nc2c([N+](=O)[O-])ccc3c2=NC2(CCCCC2)N=3)cc1,0,0,0,0,52,0,56,-,-
CCOC(=O)c1sc(=S)n(-c2cc(OC)ccc2OC)c1N,0,0,0,0,97.5,0,96.2,71.1,56.9
Cc1cc(SCC(=O)Nc2cccnc2Cl)nc2ccccc12,0,0,0,0,0,0,-,-,-
CCc1ccc2oc(-c3ccc(OC)cc3)cc(=Nc3c(C)n(C)n(-c4ccccc4)c3=O)c2c1,0,0,0,0,53,0,0,54,0
Cc1ccc(C)c(Oc2nnnn2-c2ccccc2)c1,0,0,0,0,0,0,0,-,-
COc1ccc(CSCCN)cc1Cl,0,0,0,0,68,0,69,71,73
CC(=O)OCC(=O)C1CCC2C3CC=C4CC(O)CCC4(C)C3CCC12C (configuration not stated),-,0,0,0,74,0,81,77,66
CCOc1ccc(Cl)cc1S(=O)(=O)N1CCCC1,0,0,0,0,0,0,-,-,-
O=C(Nc1cc([N+](=O)[O-])ccc1Cl)C(Sc1ccccc1)c1ccccc1 (configuration not stated),0,0,0,0,0,0,-,-,-
COc1ccc(-n2c(-c3ccc(Cl)cc3)c[nH]c2=S)cc1,0,0,0,0,57,0,80,51,0
C/C(=N\NC(=S)NCCc1ccccc1)c1ccc(Cl)cc1Cl,91,0,0,0,58,0,0,77,58
C=C(CC[C@@H](O)C(C)(C)O)[C@H]1CC[C@]2(C)[C@@H]1CCC1[C@@]3(C)CCC(=O)C(C)(C)C3CC[C@]12C (some centres not stated),-,0,0,0,54.4,0,0,51.9,0
Cc1ccc(Sc2cc(C)nc(-c3ccccn3)n2)cc1,85,0,0,0,51,0,0,65,0
CS/C(=N\S(=O)(=O)c1cccs1)Nc1cccc(Cl)c1C,0,0,0,0,0,0,0,-,-
C=CCNc1nc(Cl)nc(Nc2ccc(OCC)cc2)n1,0,0,0,0,52.5,0,0,0,0
COc1ccccc1CCC(=O)Oc1ccc(C#N)cc1OC,0,0,0,0,0,0,-,-,-
OCCN1CCN(CC/C=C2/c3ccccc3CSc3ccccc32)CC1,0,0,0,-,0,0,-,-,-
O=C(CCl)Nc1cc(-c2ccccc2)nn1-c1ccccc1,0,0,0,0,55,0,66,78,69
Cn1nnc2cc(C(=O)N3CCN(c4ccccn4)CC3)ccc21,0,0,0,0,0,0,-,-,-
